Inconclusive results are not listed. The source made the active and inactive calls. Unless noted, the call rests on the fitted dose curve; in most records, active means well fitted curve in either direction with a large enough effect (not every such curve was filed as active); inconclusive means small, poorly fitted or top-dose-only effect, or another doubt; inactive means flat fitted curve, though single readings scatter.
Key:
[1] = molecular target: Lysosomal acid glucosylceramidase (Homo sapiens) (UniProt P04062); test: Glucocerebrosidase-p2 (AID 348; in the data active means potency below about 10 µM; further: potency means the concentration at half of the fitted maximal effect); conditions: purified GBA, blue fluorogenic substrate, 40 min
Chain of Lysosomal acid glucosylceramidase (Homo sapiens) (P04062 whole entry, looked up): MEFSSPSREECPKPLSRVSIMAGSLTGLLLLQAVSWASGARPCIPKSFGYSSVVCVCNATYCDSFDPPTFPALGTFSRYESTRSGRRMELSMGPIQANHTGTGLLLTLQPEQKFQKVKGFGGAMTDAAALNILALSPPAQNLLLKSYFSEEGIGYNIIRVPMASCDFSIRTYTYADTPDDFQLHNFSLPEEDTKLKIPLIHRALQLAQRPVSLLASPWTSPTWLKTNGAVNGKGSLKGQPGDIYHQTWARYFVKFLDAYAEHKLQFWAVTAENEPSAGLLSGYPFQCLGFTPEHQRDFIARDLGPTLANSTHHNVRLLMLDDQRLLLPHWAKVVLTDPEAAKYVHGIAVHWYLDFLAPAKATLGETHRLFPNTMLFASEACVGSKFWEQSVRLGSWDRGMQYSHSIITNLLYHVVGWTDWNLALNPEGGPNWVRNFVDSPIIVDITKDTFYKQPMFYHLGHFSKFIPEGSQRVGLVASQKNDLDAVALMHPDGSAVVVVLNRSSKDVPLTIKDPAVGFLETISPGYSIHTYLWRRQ
Summary of the method: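 Compounds titrated from 0.6 nM upwards against 0.2 nM enzyme in pH 5.9 citric acid/KH2PO4, taurocholate, tween-20; blue fluorogenic substrate 80 uM, 40 min room temperature, stopped and read Ex 365/Em 440 for AC50.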

[2] = AP1 Signaling Pathway (AID 357); conditions: ME-180 AP-1-bla reporter, EGF-induced, beta-lactamase ratio, 5 h; at 7.69 µM (top of the series) unless noted;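 further: ME-180 reporter cells stimulated with EGF at its EC50 level; on the % scale 0 is the no-effect control and ±100 the full control effect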
Summary of the method: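 Read-out was the 460nm/530nm emission ratio (excitation 405nm) after CCF4 loading for 2.5 hours at room temperature. Cells carried an AP-1-driven beta-lactamase reporter, were stimulated with EC50 EGF plus compound for 5 hours, and AC50 values came from titrations.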

[3] = Stat Signaling Pathway (AID 446); conditions: ME-180 SIE beta-lactamase reporter, IL-6 stimulated, 5 h; at 7.69 µM (top of the series) unless noted;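 further: ME-180 cervical cancer cells given 40 pM IL-6 alongside compound; SIE-controlled beta-lactamase reporter measured as 460/530 nm FRET emission ratio; on the % scale 0 is the no-effect control and ±100 the full control effect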
Summary of the method: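 IL-6/STAT signaling read in ME-180 cells via an SIE beta-lactamase reporter. Stimulus was 40 pM IL-6 (its AC50) for 5 hrs, so both activation and inhibition register.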

[4] = molecular target: Glucocorticoid receptor (Homo sapiens) (UniProt P04150); test: GR-EFC Redistribution (AID 451; calls by dose curve; further: potency means the concentration at half of the fitted maximal effect); conditions: CHO-K1 GR-EFC translocation, beta-gal luminescence, 2 h
Chain of Glucocorticoid receptor (Homo sapiens) (P04150 whole entry, looked up, the tested form may be a part): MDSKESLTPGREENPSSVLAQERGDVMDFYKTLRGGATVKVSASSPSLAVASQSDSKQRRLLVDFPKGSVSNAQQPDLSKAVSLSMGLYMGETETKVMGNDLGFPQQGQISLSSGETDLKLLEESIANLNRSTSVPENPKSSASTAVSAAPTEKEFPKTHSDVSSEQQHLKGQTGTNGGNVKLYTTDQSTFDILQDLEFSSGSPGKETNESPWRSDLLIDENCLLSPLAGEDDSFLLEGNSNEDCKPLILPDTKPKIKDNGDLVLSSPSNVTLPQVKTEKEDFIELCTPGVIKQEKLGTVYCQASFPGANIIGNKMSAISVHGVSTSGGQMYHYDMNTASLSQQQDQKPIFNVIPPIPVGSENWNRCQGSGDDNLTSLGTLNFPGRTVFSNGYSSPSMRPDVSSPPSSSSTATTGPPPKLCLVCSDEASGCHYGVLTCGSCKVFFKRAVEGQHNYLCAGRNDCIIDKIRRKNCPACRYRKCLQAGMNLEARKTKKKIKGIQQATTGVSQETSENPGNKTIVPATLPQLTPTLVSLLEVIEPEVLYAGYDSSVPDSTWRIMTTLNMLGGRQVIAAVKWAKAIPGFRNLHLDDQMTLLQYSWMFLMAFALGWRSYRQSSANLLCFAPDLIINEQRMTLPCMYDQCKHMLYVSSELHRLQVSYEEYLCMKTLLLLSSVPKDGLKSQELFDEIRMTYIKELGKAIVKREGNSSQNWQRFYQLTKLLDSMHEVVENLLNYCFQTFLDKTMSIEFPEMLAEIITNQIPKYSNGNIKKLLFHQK
Summary of the method: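 Translocation of GR-ED fusion to nuclear EA restores b-gal, read by luminescence after 1 h room-temperature detection. Engineered CHO-K1 biosensor cells, 1,000/well, exposed 2 h at 37 C to titrations up to 46 uM final.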

[5] = molecular target: Mitogen-activated protein kinase 10 (Mus musculus) (UniProt Q61831); test: JNK3 AlphaScreen Assay (AID 530); conditions: JNK3 lysate, c-Jun phosphorylation; series mostly up to 57.1 µM;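 further: kinase came from lysate of stimulated human HepG2 cells; signal reports phosphorylation of biotinylated GST-cJun 1-79 at Ser73 with 10 µM ATP; on the % scale 0 is the no-effect control and ±100 the full control effect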
Summary of the method: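 Room-temperature AlphaScreen kinase assay; pre-activated HepG2 lysate as JNK3 source, biotin-GST-cJun(1-79) substrate, 10 uM ATP, compound 15 min preincubation.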

[6] = molecular target: 3',5'-cyclic-AMP phosphodiesterase 4B (Homo sapiens) (UniProt Q07343); test: qHTS Assay for Inhibitors of PDE-IV (AID 607; active means well fitted activation curve with a large enough effect in the main read-out, with a control signal flat, not every such curve was filed as active; further: % of control where 0% means no effect); conditions: HEK293 ACTOne CNG channel cells, membrane potential fluorescence; series mostly up to 22.9 µM
Chain of 3',5'-cyclic-AMP phosphodiesterase 4B (Homo sapiens) (Q07343 whole entry, looked up): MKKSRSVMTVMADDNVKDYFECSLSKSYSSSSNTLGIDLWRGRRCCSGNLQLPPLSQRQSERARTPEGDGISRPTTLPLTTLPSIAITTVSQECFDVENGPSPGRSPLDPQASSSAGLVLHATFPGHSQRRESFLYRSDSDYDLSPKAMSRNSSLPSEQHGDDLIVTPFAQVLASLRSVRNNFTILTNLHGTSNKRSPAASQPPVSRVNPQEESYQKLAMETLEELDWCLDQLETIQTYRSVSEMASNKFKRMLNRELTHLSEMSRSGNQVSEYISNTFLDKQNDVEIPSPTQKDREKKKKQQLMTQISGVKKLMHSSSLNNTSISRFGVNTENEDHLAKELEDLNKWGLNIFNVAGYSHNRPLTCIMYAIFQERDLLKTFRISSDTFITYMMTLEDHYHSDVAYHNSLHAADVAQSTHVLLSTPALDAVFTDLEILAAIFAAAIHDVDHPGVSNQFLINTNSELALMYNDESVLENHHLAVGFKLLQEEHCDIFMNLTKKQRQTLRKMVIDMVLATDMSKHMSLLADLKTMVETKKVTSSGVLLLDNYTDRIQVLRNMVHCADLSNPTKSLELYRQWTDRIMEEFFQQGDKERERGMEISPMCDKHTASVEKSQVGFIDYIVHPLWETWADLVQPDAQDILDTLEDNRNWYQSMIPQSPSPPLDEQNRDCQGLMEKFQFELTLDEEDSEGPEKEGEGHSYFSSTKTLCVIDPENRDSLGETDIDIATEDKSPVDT
Summary of the method: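 Live HEK293 cells with a modified cyclic nucleotide-gated (CNG) channel report intracellular cAMP via membrane-potential dye fluorescence (ex 535/em 590 nm). Endogenous PDE-IV was targeted. Compounds were tested at up to 22.9 uM final; RO 20-1724 100 uM served as control.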

[7] = qHTS Assay for Identification of Small Molecule Agonists for Hypoxia Response Element Signaling Pathway (AID 914; active means well fitted activation curve with a large enough effect in the signal ratio, with a control signal flat, not every such curve was filed as active; the % refers to the signal ratio; further: potency means the concentration at half of the fitted maximal effect); conditions: ME-180 (cervical carcinoma) HRE-bla reporter, beta-lactamase ratio, CoCl2, 17 h; activation: stronger effect = higher value
Summary of the method: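 Read-out: CCF4 FRET ratio of 460nm to 530nm emission (excitation 405nm) after 2.5 hours at room temperature, taken from HRE-bla ME-180 cells that had been exposed to compound and EC50 CoCl2 for 17 hours.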

[8] = qHTS Assay for Lipid Storage Modulators (AID 1519; calls by dose curve); conditions: Drosophila S3 cells, BODIPY lipid droplet/cell ratio, laser cytometry, cells loaded with oleic acid; for activity change, negative = inhibition: at 57.5 µM (top of the series)
Summary of the method: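 Cells seeded at 5,000 per well were treated with compounds over a concentration series and loaded with oleic acid (400 uM, as added). Lipid droplet fluorescence (488 nm excitation, 500-530 nm channel) was read by laser-scanning cytometry and normalized to 20 uM Triacsin C.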

[9] = Primary qHTS for small molecule stabilizers of the endoplasmic reticulum resident proteome: Secreted ER Calcium Modulated Protein (SERCaMP) assay (AID 1508630; active means well fitted curve in the direction sought with a large enough effect; an effect the other way counts as inactive or inconclusive; further: on the % scale 0 is the no-effect control and ±100 the full control effect); conditions: SH-SY5Y GLuc-SERCaMP (Gaussia luciferase released on ER calcium loss) secretion, thapsigargin, luminescence; series mostly up to 38.4 µM
Summary of the method: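 GLuc-SERCaMP-expressing SH-SY5Y cells, pretreated 16 h with compound, are challenged with thapsigargin to empty ER calcium stores; after 4 h, coelenterazine is added directly to the medium and luminescence is imaged.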

[10] = molecular target: Cytochrome P450 2C19 (Homo sapiens) (UniProt P33261); test: qHTS Assay for Inhibitors and Substrates of Cytochrome P450 2C19 (AID 899; active means well fitted curve in the direction sought with a large enough effect; an effect the other way counts as inactive or inconclusive; further: on the % scale 0 is the no-effect control and ±100 the full control effect; nearly all actives have a fitted effect of over 60% in size); conditions: recombinant CYP2C19, luciferin-H EGE luminescence; series mostly up to 57.1 µM
Chain of Cytochrome P450 2C19 (Homo sapiens) (P33261 whole entry, looked up): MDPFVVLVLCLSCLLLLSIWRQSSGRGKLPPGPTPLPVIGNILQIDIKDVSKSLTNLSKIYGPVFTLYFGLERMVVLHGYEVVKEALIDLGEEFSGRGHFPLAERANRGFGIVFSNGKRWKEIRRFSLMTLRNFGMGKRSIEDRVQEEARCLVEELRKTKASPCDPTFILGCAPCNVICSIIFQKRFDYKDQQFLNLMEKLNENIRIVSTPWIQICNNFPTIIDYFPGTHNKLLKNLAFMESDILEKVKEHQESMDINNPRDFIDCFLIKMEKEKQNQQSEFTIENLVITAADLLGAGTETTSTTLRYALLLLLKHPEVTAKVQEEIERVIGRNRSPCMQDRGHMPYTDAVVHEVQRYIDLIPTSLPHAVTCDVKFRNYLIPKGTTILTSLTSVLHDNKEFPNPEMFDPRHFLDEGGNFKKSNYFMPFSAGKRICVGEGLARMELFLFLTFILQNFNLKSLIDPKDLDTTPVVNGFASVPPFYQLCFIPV
Summary of the method: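 Reactions contain 5nM enzyme, 10uM Luciferin-H EGE (KM) and 50mM KPO4; compound preincubates 10 min at 37C, NADPH regeneration starts turnover for 60 min. Luminescence after detection reagent gives activity.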

[11] = molecular target: Cytochrome P450 3A4 (Homo sapiens) (UniProt P08684); test: qHTS Assay for Inhibitors and Substrates of Cytochrome P450 3A4 (AID 884; active means well fitted curve in the direction sought with a large enough effect; an effect the other way counts as inactive or inconclusive; further: on the % scale 0 is the no-effect control and ±100 the full control effect; nearly all actives have a fitted effect of over 50% in size); conditions: recombinant CYP3A4, Luciferin-PPXE luminescence; series mostly up to 57.1 µM
Chain of Cytochrome P450 3A4 (Homo sapiens) (P08684 whole entry, looked up): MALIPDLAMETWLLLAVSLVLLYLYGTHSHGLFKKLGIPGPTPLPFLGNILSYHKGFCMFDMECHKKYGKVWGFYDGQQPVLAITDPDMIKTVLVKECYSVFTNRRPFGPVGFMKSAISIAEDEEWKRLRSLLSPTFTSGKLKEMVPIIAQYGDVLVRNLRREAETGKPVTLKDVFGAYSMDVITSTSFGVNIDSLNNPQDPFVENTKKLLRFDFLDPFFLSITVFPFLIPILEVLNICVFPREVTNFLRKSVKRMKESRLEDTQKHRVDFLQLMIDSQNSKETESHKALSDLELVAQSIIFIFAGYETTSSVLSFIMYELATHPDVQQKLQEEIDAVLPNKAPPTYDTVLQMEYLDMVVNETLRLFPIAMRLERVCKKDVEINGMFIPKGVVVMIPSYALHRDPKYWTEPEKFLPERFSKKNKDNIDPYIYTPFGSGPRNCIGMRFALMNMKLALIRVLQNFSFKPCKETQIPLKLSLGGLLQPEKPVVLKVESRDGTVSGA
Summary of the method: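 20 nM human CYP3A4 with 25 uM Luciferin-PPXE (at KM) in 200 mM KPO4, preincubated 10 min with compound; NADPH regeneration started a 60 min RT reaction. Luciferin detected by luminescence, normalized to 57 uM ketoconazole as full inhibition.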

[12] = molecular target: Cytochrome P450 3A4 (Homo sapiens) (UniProt P08684); test: qHTS Assay for Activators of Cytochrome P450 3A4 (AID 885; active means well fitted curve in the direction sought with a large enough effect; an effect the other way counts as inactive or inconclusive; further: nearly all actives have a fitted effect of over 65% in size; further: potency means the concentration at half of the fitted maximal effect); conditions: recombinant CYP3A4, Luciferin-PPXE luminescence, 60 min; series mostly up to 57.1 µM
Summary of the method: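 Quantitative HTS format: compounds preincubated with 20nM human CYP3A4 and Luciferin-PPXE substrate at KM, reaction started by NADPH regeneration, stopped after 60 min, luciferase luminescence read 20 min later.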

[13] = molecular target: Cytochrome P450 1A2 (Homo sapiens) (UniProt P05177); test: p450-cyp1a2 (AID 410; calls by dose curve; further: potency means the concentration at half of the fitted maximal effect); conditions: recombinant CYP1A2, luciferin-ME demethylation, luminescence; series mostly up to 57 µM
Chain of Cytochrome P450 1A2 (Homo sapiens) (P05177 whole entry, looked up): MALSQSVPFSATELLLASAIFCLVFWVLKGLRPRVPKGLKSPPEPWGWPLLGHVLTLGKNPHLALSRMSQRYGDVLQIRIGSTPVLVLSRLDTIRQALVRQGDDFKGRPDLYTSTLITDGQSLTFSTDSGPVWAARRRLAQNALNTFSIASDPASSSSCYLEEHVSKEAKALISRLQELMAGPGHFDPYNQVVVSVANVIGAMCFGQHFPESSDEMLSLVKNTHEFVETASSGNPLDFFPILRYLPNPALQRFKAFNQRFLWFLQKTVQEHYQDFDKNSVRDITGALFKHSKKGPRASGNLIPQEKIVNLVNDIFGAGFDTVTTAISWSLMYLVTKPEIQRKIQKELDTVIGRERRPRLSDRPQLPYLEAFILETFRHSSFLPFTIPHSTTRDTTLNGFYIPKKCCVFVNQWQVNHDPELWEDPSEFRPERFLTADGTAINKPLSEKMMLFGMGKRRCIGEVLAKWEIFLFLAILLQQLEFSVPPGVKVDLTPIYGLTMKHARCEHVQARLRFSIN
Summary of the method: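 Human CYP1A2 (20nM) demethylated Luciferin-ME at its Km (100uM) in 100mM KPO4. After 10 min compound preincubation, NADPH regeneration ran the reaction 60 min at room temperature. Luciferin was read by luminescence, normalized to 57 uM furafylline.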

[14] = molecular target: Glucocorticoid receptor (Homo sapiens) (UniProt P04150); test: GR-GFP Redistribution (AID 450;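 active means compounds whose dose series gives a full or clear partial fitted curve of increased nuclear translocation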; further: potency means the concentration at half of the fitted maximal effect); conditions: U2OS GR-GFP nuclear translocation, laser cytometry, 2 h
[15] = NFAT Signaling Pathway (AID 444); conditions: Jurkat NFAT-bla M1, carbachol, beta-lactamase ratio, 5 h; at 7.69 µM (top of the series) unless noted
Summary of the method: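 Read-out: CCF4 FRET ratio (460 nm/530 nm) after 1 h RT dye loading, used for %activity and AC50 from titration series. Cells: Jurkat NFAT-β-lactamase/M1 line, treated with compound plus 1 uM carbachol for 5 h, 37 °C.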

[16] = molecular target: Cytochrome P450 2D6 (Homo sapiens) (UniProt P10635); test: qHTS Assay for Inhibitors and Substrates of Cytochrome P450 2D6 (AID 891; active means well fitted curve in the direction sought with a large enough effect; an effect the other way counts as inactive or inconclusive; further: potency means the concentration at half of the fitted maximal effect; nearly all actives have a fitted effect of over 60% in size); conditions: recombinant CYP2D6, luciferin-ME EGE luminescence; series mostly up to 57.1 µM
Chain of Cytochrome P450 2D6 (Homo sapiens) (P10635 whole entry, looked up): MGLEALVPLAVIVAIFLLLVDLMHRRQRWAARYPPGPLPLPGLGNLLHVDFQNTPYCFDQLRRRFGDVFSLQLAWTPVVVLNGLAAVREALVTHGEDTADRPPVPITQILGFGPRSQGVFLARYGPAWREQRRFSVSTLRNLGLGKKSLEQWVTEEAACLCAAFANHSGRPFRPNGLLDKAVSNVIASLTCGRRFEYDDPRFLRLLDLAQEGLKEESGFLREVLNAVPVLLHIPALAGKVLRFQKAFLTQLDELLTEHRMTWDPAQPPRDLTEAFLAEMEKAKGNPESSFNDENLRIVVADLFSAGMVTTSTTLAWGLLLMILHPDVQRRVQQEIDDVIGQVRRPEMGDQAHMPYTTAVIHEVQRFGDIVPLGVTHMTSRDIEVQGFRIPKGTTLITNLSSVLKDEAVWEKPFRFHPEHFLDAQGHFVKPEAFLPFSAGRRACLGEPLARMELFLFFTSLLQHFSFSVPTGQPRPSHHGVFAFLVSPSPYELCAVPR
Summary of the method: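 Human CYP2D6 (5 nM) with 30 uM Luciferin-ME EGE (at Km) in 100 mM KPO4, compound preincubated 10 min, then NADPH regeneration system for 60 min at room temperature. Luciferin read by luminescence; normalized to 1.43 uM quinidine.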

[17] = measured here: cell count channel max response
[18] = measured here: lipid channel max response

SMILES | Potency [1] | activity change, negative = inhibition [2] | activity, negative = inhibition [3] | Potency [4] | Potency [5] | Potency [6] | Potency [7] | activity change, negative = inhibition [8] | max response [8, 17] | max response [8, 18] | outcome [9] | Potency [10] | Potency [11] | Potency [12] | Potency [13] | Potency [14] | activity change, negative = inhibition [15] | Potency [16]
N#Cc1ccc(CN2CC3(CCN(C(=O)c4cnccn4)CC3)C2)cc1 | > 11.4 µM (inactive) | -10.3% (inactive) | 11.6% (inactive) | > 46 µM (inactive) | inactive | inactive | 3.16 µM (active) | 3.16% (inactive) | 15% | 20.2% | inactive |  |  |  |  |  |  | 
COCC(=O)N1CCC2(CCN(Cc3ccccc3)CC2)CC1 | > 11.4 µM (inactive) | -10.9% (inactive) | -3.84% (inactive) | > 46 µM (inactive) | inactive | inactive |  | 1.52% (inactive) | 2.79% | 9.37% | inactive |  |  |  |  |  |  | 
COC(=O)N1CCC2(CCN(Cc3ccccc3)CC2)CC1 | > 11.4 µM (inactive) | -5.32% (inactive) | -1.16% (inactive) | > 46 µM (inactive) | inactive | inactive |  | 2.47% (inactive) | -0.656% | 4.63% | inactive |  |  |  |  |  |  | 
N#Cc1ccc(CN2CCCC3(CCN(C(=O)c4csnn4)CC3)C2)cc1 | > 11.4 µM (inactive) | -6.06% (inactive) |  | > 46 µM (inactive) | inactive | inactive |  | -0.464% (inactive) | -10.9% | -8.04% | inactive |  |  |  |  |  |  | 
CS(=O)(=O)N1CCC2(CCCN(Cc3ccc(C#N)cc3)C2)CC1 | > 11.4 µM (inactive) | -16.1% (inactive) | -15% (inactive) | > 46 µM (inactive) | inactive | inactive |  | 1.06% (inactive) | -8.06% | -6.26% | inactive |  |  |  |  |  |  | 
COC(=O)N1CCC2(CCCN(c3ccncc3)C2)CC1 | > 11.4 µM (inactive) | -3.28% (inactive) | 5.05% (inactive) | > 46 µM (inactive) | inactive | inactive |  | 5.16% (inactive) | 21.3% | 29.2% | inactive | inactive |  |  |  |  |  | 
O=C(Oc1ccccc1)N1CCC2(CC1)CN(c1ccccn1)C2 | > 11.4 µM (inactive) | 5.21% (inactive) | -0.424% (inactive) | > 46 µM (inactive) | inactive | inactive |  | 7.94% (inactive) | 3.44% | 13.9% | inactive |  | inactive | 15.8 µM (active) |  |  |  | 
Cn1cccc1C(=O)N1CCC2(CCCN(C(=O)Nc3cccc(F)c3)C2)CC1 | > 11.4 µM (inactive) | -15.3% (inactive) |  | > 46 µM (inactive) | inactive | inactive |  | 5.97% (inactive) | -2.38% | 6.22% | inactive |  |  | inactive |  |  |  | 
CC(C)CN1CCCC2(CCN(C(=O)c3cccc(F)c3)CC2)C1 | > 11.4 µM (inactive) | -3.93% (inactive) | -0.516% (inactive) | > 46 µM (inactive) | inactive | inactive |  | 2.15% (inactive) | 18.6% | 24.2% | inactive |  |  | inactive |  |  |  | 
COC(=O)N1CCC2(CCCN(C(=O)Nc3cccc(C#N)c3)C2)CC1 | > 11.4 µM (inactive) | -0.449% (inactive) |  | > 46 µM (inactive) | inactive | inactive |  | 4.6% (inactive) | 16% | 23.7% | inactive |  |  | inactive |  |  |  | 
O=C(c1cnccn1)N1CCC2(CCN(Cc3cc(C(F)(F)F)cc(C(F)(F)F)c3)CC2)CC1 | > 11.4 µM (inactive) | 6.25% (inactive) | -5.04% (inactive) | > 46 µM (inactive) | inactive | inactive |  | 2.5% (inactive) | 13.6% | 15.1% | inactive |  |  |  |  |  |  | 
O=C(c1csnn1)N1CCC2(CCN(Cc3cc(C(F)(F)F)cc(C(F)(F)F)c3)CC2)CC1 | > 11.4 µM (inactive) | 11.5% (inactive) | 4.05% (inactive) | > 46 µM (inactive) | inactive | inactive |  | 1.96% (inactive) | 7.55% | 11.7% | inactive |  |  |  |  |  |  | 
COc1ccc(-c2nc3cnc(N4CCNCC4)nc3n(C)c2=O)cc1 | > 11.4 µM (inactive) |  |  | > 46 µM (inactive) | inactive | inactive |  | 4.15% (inactive) | 15.8% | 21.9% | inactive |  |  | inactive | 12.6 µM (active) | > 9.22 µM (inactive) |  | 
O=C(c1ccncc1)N1CCC[C@@]2(CCN(c3ccncc3)C2)C1 | > 11.4 µM (inactive) |  | -3.85% (inactive) | > 46 µM (inactive) | inactive | inactive |  | 3.8% (inactive) | 9.21% | 15% | inactive |  |  |  |  |  | -14.9% (inactive) | 
O=C(c1cnccn1)N1CCC2(CC1)CN(C(c1ccccc1)c1ccccc1)C2 | > 11.4 µM (inactive) |  | -4.86% (inactive) | > 46 µM (inactive) | inactive | inactive |  | 1.71% (inactive) | 6.7% | 10.5% | inactive |  | inactive | 12.6 µM (active) | 25.1 µM (active) |  |  | 6.31 µM (active)

Source: PubChem BioAssay (NCATS)
